SNCA expr inh = SNCA gene expression inhibition; HEK-293 SNCA-luciferase knock-in, luminescence, 24 h; Potency, µM (titrated, usually from 57.2 µM), usual class: inhibitors; hit rate 0.17% among 140,000; AID 1671194; also: nearly all actives have a fitted effect of over 45% in size
HEK cytotox = kills HEK 293 cells; HEK 293 viability, ATP luminescence (CellTiter-Glo), 48-72 h; Potency, µM (top dose mostly 115 µM), usual class: inhibitors; hit rate 6.6% among 94,000; also: nearly all actives have a fitted effect of over 60% in size
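CellTiter-Glo luminescence (cellular ATP) was read after 48 or 72 hr of compound exposure at 37 degree Celsius. Cells were HEK 293 plated at 250 cells/well.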
IP6K1 inhibitor = blocks human inositol hexakisphosphate kinase 1. IP6K1 kinase, ADP-Glo luminescence, 2 h; hits give low values. activity change, % (series mostly up to about 58 µM). hit rate 0.81% among 140,000. AID 1645851; in the data active = activity change below about -25%
Target sequence (Q92551 whole entry, looked up): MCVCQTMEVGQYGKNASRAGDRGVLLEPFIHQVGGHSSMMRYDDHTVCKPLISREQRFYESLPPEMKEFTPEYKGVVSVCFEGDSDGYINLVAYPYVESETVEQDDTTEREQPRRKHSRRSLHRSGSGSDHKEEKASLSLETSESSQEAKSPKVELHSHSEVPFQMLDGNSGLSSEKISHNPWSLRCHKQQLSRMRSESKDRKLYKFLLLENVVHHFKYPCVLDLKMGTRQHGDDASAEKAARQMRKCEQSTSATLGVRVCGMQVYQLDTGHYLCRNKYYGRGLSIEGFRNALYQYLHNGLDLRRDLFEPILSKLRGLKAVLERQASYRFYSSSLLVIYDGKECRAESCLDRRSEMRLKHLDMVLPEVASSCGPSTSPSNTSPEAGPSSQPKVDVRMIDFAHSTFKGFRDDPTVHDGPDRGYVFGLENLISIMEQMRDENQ
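ADP-Glo luminescence measures ADP made by human IP6K1 during a 2 h RT reaction with ATP/IP6 (mix at 1.3 mM/130 uM); top library doses 57.5 and 19.1 uM final.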
SNCA viab count = counter-screen for SNCA expression inhibitors: cell viability | HEK-293-SNCA-luc viability, GF-AFC fluorescence, 24 h | Potency, µM (titrated, usually from 57.1 µM), most hits filed as cytotoxic | hit rate 0.12% among 150,000 | AID 1671193; also: nearly all actives have a fitted effect of over 30% in size
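HEK-293-SNCA-luc cells (1500/well) plated 24 h, then exposed 24 h to a dilution series; GF-AFC added 30 min at 37C, fluorescence 405/540 nm; normalised to medium-only and DMSO wells, Hill fit.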
FLuc inh = inhibitors of firefly (Photinus pyralis) luciferase; hit rate 2.5% among 76,000; AID 1347043; Potency, µM (titrated, usually from 115 µM), hits mostly inhibitors; purified P. pyralis luciferase, luminescence, biochemical; also: nearly all actives have a fitted effect of over 65% in size
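Inhibitors were tested against purified firefly luciferase in a biochemical, low-substrate format (both substrates at 10uM) and luminescence measured with a CCD imager.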
NIH3T3 tox = kills NIH 3T3 cells | NIH 3T3 viability, CellTiter-Glo ATP luminescence, 48-72 h | Potency, µM (top dose mostly 96.7 µM), hits mostly inhibitors | hit rate 4.3% among 94,000 | AID 1345082; also: nearly all actives have a fitted effect of over 55% in size
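ATP-dependent luminescence (CellTiter-Glo) served as the viability signal for NIH 3T3 cells treated with compound for 48 or 72 hr at 37 °C.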
Numbers stand for hits; 0 = inactive; ? = inconclusive; - = no result given; ! = not active in a repeat; [ ] = remark or other dose. Hits are enriched below; roughly 7.3% of the tested compounds scored in any of these assays. Unless noted, calls follow the shape of the dose curve; as a rule, active = well fitted curve in the direction sought with a large enough effect; inconclusive = small, poorly fitted or top-dose-only effect, or another doubt; inactive = no such curve, though single readings can be large; an effect the other way counts as inactive or inconclusive.

SMILES	SNCA expr inh	HEK cytotox	IP6K1 inhibitor	SNCA viab count	FLuc inh	NIH3T3 tox
CCn1cc(C(CC(=O)N2CCC(C)CC2)c2cccc(Cl)c2)c2ccccc21 (centres undefined)	0	40µM	0	?	0	?
CCOc1ccccc1CN1CCC2(CCN(C(=O)Cc3ccc(F)cc3)CC2)Oc2ccccc21	0	35.5µM	0	0	0	?
COc1ccc(NC(=O)c2ccc3c(c2)NC(C)(CNc2ccccc2)CO3)cn1 (centres undefined)	?	44.7µM	0	0	0	?
O=C(NCc1ccc(F)cc1)N1CCC(OCCOc2ccc(F)cc2)CC1	?	?	0	0[12.5 µM]	0	?
COc1cccc(CCC2CCCN(C(=O)c3ccc(OC)o3)C2)c1 (centres undefined)	0	35µM	0	0	0	?
Cc1cc(C(=O)NCC(C)C)c2c(C3CCCNC3)noc2n1 (centres undefined)	0	0	0	0	-	0
Cc1cc(C)cc(-c2ccc(CN3CCCC3C(=O)N3CCN(Cc4ccccc4)CC3)cc2)c1 (centres undefined)	0	20µM	0	0	-	12.6µM
CCn1cc(S(=O)(=O)N2CCC[C@H](n3c(=O)n(CC4CC4)c4cccnc43)C2)cn1	0	40µM	0	0	0	0
CCN(Cc1ccncc1)C(=O)c1cc(-c2cnc(C)nc2)nc2cc(F)ccc12	?	0	0	0	0	?
CCOC(=O)c1cccc(NC(=O)c2ccc3c(c2)N(CC)C2CCCCCN2C3=O)c1 (centres undefined)	?	?	0	0[12.5 µM]	0	20µM
Cc1noc(-c2nc(-c3cccc(C(F)(F)F)c3)no2)n1	0	0	0	0	0	0
COc1cccc(CNC(=O)C2CCN(Cc3ccccc3-c3cccnc3)CC2)c1	0	?	0	0	-	?
CC(C)CN1CCC(O)(c2csc(CN3CCOCC3)n2)CC1	0	0	0	0	0	0
COc1ccc(OCc2nc3c(n2Cc2ccccc2)C(=O)N(Cc2ccccc2C#N)CCN3)cc1OC	0	?	0	?	0	?
c1ccc(CN2CCNc3cc(-c4cccnc4)ncc3C2)cc1	0	?	0	0	0	0
O=C(NCc1ccccc1)c1cn(C2CN(C(=O)Nc3ccc4c(c3)OCCO4)C2)nn1	0	35.5µM	0	0	?	?
COc1ccc(-n2nc(C3CCN(Cc4ccc(C(F)(F)F)cc4)CC3)[nH]c2=O)cc1	0	31.6µM!	0	0	0	?
COc1ccccc1-c1cccc(CN2CCC(NC(=O)c3ccc(C(F)(F)F)cc3)CC2)c1	0	22.4µM	0	0	-	25.1µM
CCN1CCN(CCCNC(=O)C2CCCCC(=O)N2Cc2cccc(OC)c2)CC1 (centres undefined)	0	0	0	0	-	0
COc1cccc(N2CCN(C(=O)CCn3ccn4nc5c(c4c3=O)CCCC5)CC2)c1	0	0	0	0	0	?
COc1cccc(-c2cc3c(=O)n(CCNC(=O)c4c(F)cccc4F)ccn3n2)c1	0	0	0	0	7.9µM	0
O=C(Nc1ccc(C(F)(F)F)cc1)C1CCN(c2cnccn2)CC1	0	-	0	0	-	-
CCOc1ccccc1CN1CCC2(CCN(C(=O)C3CCCC3)CC2)Oc2ccccc21	0	35.5µM	0	0	0	?
O=C(Nc1cccc(Cl)c1)C1CCc2sc(C(=O)N3CCCC3)cc2C1 (centres undefined)	0	40µM	0	0	0	28µM
c1ccc(-c2noc(-c3cncnc3N3CCN(c4ccccc4)CC3)n2)cc1	0	45µM	0	0	?	?
COCCN1CCOC2(CCN([S+](=O)([O-])c3cccc(C)c3)CC2)C1=O	0	0	0	0	0	89µM
O=C(NCc1cccc(Cl)c1)c1ccc2nnc(-c3cc(C(F)(F)F)cc(C(F)(F)F)c3)n2c1	?	14µM	0	0	-	?
CCc1ccc(CN2CCCC23Cc2ccccc2CNC3=O)cc1 (centres undefined)	?	89.1µM	0	0	-	?
